The results in this text go back to PubChem BioAssay AID449762 (Southern Research Specialized Biocontainment Screening …, 2010).

Structures are written as SMILES. Screen size: about 330,000 compounds; about 1,900 (0.58%) were called active. Not shown: some 4% with an inconclusive outcome. A selection follows. Entries with a potency or affinity are not part of this list. Values without a mark were called inactive. Rule as the data show it: inconclusive = inhibition above about 70% without an active follow-up result; inactive = below that.

The nature of the assay: M. tuberculosis growth inhibition, HTS (AID 449762).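 Also: bacterial growth assessed after seven days of incubation.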 Conditions: M. tuberculosis H37Rv growth inhibition, 7H9 media; at 25 µM; active compounds read high.
In the case of `O=c1[nH]cc(S(=O)(=O)Nc2ccc3c(c2)OCO3)c(=O)[nH]1`, the inhibition (commonly the drop in the measured response relative to a control, in per cent) was 7.53%.

In the case of `COc1ccc2nc(N3C(=O)C(O)=C(C(=O)c4ccco4)C3c3ccccc3OC)sc2c1` (stereo not given), the inhibition was 0.62%.

`COc1cccc(C2CC(c3ccccc3OC)n3ncnc3N2)c1` (stereo not given): the inhibition is -5.17%.

As to `CC(=O)N/C(=C\c1ccccc1)C(=O)NC(C)C(=O)O` (stereo not given), the inhibition is -2.83%.

As to `O=C(COC(=O)c1cc2ccccc2cc1O)Nc1cccnc1Cl`, the inhibition is -17%.

Turning to `C=CCNC(=O)N1CCc2[nH]c3ccc(F)cc3c2C1`, the inhibition is -1.16%.

As to `CC(OC(=O)Cc1n[nH]c(=O)c2ccccc12)C(=O)Nc1ccc(F)cc1Cl` (stereo not given), the inhibition was -10.4%.

With `Cn1c(C(=O)N(Cc2ccccc2)Cc2ccccn2)cc2sccc21`, the inhibition is -2.09%.

Turning to `Cc1cccc(C(=O)OCC(=O)Nc2ccccc2C(=O)NC2CC2)c1`, the inhibition was -11.3%.

Turning to `Cn1c(SCC(=O)c2ccc3c(c2)OCCO3)nnc1C(F)(F)F`, the inhibition was -5.9%.

For the compound `O=C(/C=C/c1ccc[nH]1)c1ccc(F)cc1`, the inhibition was 2.02%.

Take `O=C(/C=C/c1c(F)cccc1Cl)c1ccc(O)cc1`: the inhibition is -0.9%.

With `Cc1cc(C)n2c(Br)c(CSc3nc4ccccc4s3)nc2n1`, the inhibition is -0.87%.

Regarding `CC(NC(=O)CSC(=S)N1CCCC1)c1ccc(S(N)(=O)=O)cc1` (stereo not given), the inhibition was -7.22%.

Consider `Cc1cc(/C=N/NC(=O)c2cccs2)c(C)n1-c1ccccc1`, for which the inhibition is 3.6%.

With `Cc1cc(/C=N/NC(=O)c2cccs2)c(C)n1-c1cnccn1`, the inhibition is 11.2%.

As for `Cc1ccc(C)c(OCC(=O)NNC(=O)CCN2CCN(c3ccccc3)CC2)c1`, the inhibition was 7.6%.

Take `COc1cccc(NC(=O)CSc2nnc(-c3cc(C)[nH]n3)n2N)c1`: the inhibition is 7.87%.

Take `CCc1cc2c(=O)c(-c3nc4ccccc4n3C)c(C)oc2c(CN2CCCCC2)c1O`: the inhibition was -5.94%.

As to `CCc1cc2c(=O)c(-c3cnn(-c4ccccc4)c3)c(C(F)(F)F)oc2c(CN(C)C)c1O`, the inhibition is 5.42%.

As to `CC1CN(C(=O)CCC(=O)N2CCN(c3cccc(C(F)(F)F)c3)CC2)c2ccccc2O1` (stereo not given), the inhibition was 9.11%.

For the compound `COc1ccccc1NC(=O)N(Cc1ccccc1)C1=NCC(C)S1` (stereo not given), the inhibition was 6.61%.

As for `OC(CNCC1CCCO1)COc1ccc(OCC(O)CNCC2CCCO2)cc1` (stereo not given), the inhibition is 5.75%.

With `CCOC(=O)c1c(C)n(C)c2ccc(OCC(O)CNCCc3ccccc3)cc12` (stereo not given), the inhibition was 15.2%.

With `COc1ccc(N2CCN(C(=O)c3sc4ncn(CC(=O)N5CCCCC5C)c(=O)c4c3C)CC2)cc1` (stereo not given), the inhibition was -4.52%.
